For 65 compounds, Potency results are on record in PubChem BioAssay AID2546 (National Center for Advancing Translational Sciences (NCATS), 2010).

The whole screen tested about 310,000 compounds, of which about 11,000 (3.5%) were called active. Entries that show only a call come without a potency. Roughly 8% stayed inconclusive and do not appear here. This is one part of a sample in which actives are shown more often than they occur. Calls follow the shape of the dose curve; as a rule, active = well fitted inhibition curve with a large enough effect; inconclusive = small, poorly fitted or top-dose-only effect, or effect the other way; inactive = flat fitted curve, though single readings scatter.
Potency is read from the fitted curve at half-maximal effect.

The assay is described as follows: VP16 counterscreen qHTS for inhibitors of ROR gamma transcriptional activity.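 Also: Gal4-VP16 expression switched on by copper sulfate through the metallothionein promoter; nearly all actives have a fitted effect of over 50% in size.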 As to conditions: Drosophila S2 Gal4-VP16 UAS-luciferase, luminescence, 20 h; series mostly up to 53.6 µM. For orientation: The purpose of a counterscreen is to sort out artefacts and off-target activity.
For `O=C(Nc1ccc(NC(=O)c2ccccc2F)cc1)c1ccccc1F`, the Potency entry was “inactive”. For `COC(=O)C1(O)CC(C(C)C)=NN1C(=O)c1ccc(Cl)cc1` (stereo not given) the value was “inactive”; for `COc1cc(/C=C(\C#N)c2nc3c(s2)CC(C)CC3)ccc1O` (stereo not given), 4.47 µM (active); for `O=C(Nc1ccncc1)c1ccc(Cl)c([N+](=O)[O-])c1`, “inactive”. As to `CCc1nn(CCCC(=O)Nc2ccc(C)c(C)c2)c(=O)c2cc3occc3n12`, the Potency entry is “inactive”. Regarding `Cc1ccccc1NC(=O)CSc1ccc2nnc(-c3ccccn3)n2n1`, the Potency entry is “inactive”. Take `S=C(Nc1ccc(Cl)cc1Cl)N1CCCC1`: the Potency entry was “inactive”. Consider `Cc1nn2c(NCCN(C)C)c3c(nc2c1-c1ccccc1)CCC3`, for which the Potency was 0.794 µM (active). In the case of `COC(=O)c1ccc(CNC(=O)c2ccc3oc(C(C)C)nc3c2)cc1` it was “inactive”. As to `CC1CCC(NC(=O)CN(C)S(=O)(=O)c2ccc3c(c2)c(=O)n(C)c(=O)n3C)CC1` (stereo not given), the Potency result is “inactive”.

Take `O=C(c1ccccc1)N1CCN(C(=O)c2cc3nc(-c4ccccc4)cc(C(F)(F)F)n3n2)CC1`: the Potency entry was “inactive”.

On to `O=C(COc1ccccc1Cl)N1CCCCCCC1`, for which the Potency result is “inactive”. Turning to `Cc1cnc(NC(=O)c2ccccn2)s1`, the Potency is 4.47 µM (active). Turning to `Cn1c(=O)c2c(nc(NCCc3ccccc3)n2Cc2ccccc2)n(C)c1=O`, the Potency was 6.31 µM (active). In the case of `Cc1cccc(-c2nc(Nc3ccc(O)cc3)c3ccccc3n2)c1` it was “inactive”. In the case of `CCOc1ccc(S(=O)(=O)N2CCCC(C(=O)N3CCC(C(N)=O)CC3)C2)cc1Cl` (stereo not given) it was “inactive”; in that of `CCOC(=O)c1c(NC(=S)NC)sc2c1CCCC2`, 1.41 µM (active). In the case of `CCN1C(=S)N[C@@H](c2cccc(C(F)(F)F)c2)C(C(=O)OC)=C1C` it was “inactive”; in that of `CCc1cc(=O)oc2c(C)c(OCC(=O)N3CC[C@@]4(O)CCCC[C@H]4C3)ccc12`, “inactive”; in that of `COc1c(Cl)cc(C(=O)Nc2ccc(Cl)cn2)cc1Cl`, “inactive”. For the compound `COc1ccc2ccccc2c1/C=N/NC(=O)c1cc(C)[nH]n1`, the Potency entry was “inactive”. For `O=C(CN1CCCC1)Nc1sc2c(c1C(=O)Nc1ccccc1)CCCC2` the value was 10 µM (active); for `COc1ccc(C/C(N)=N/OC(=O)c2ccco2)cc1OC`, “inactive”. In the case of `O=C(O)c1ccccc1-c1ccccc1C(=O)Nc1nccs1` it was “inactive”; in that of `Cc1cccc(/C(N)=N/OC(=O)c2ccccc2Cl)c1`, 5.01 µM (active); in that of `O=C1CCN(CCCc2ccccc2)CCN1CCO`, “inactive”. In the case of `S=C(Nc1cccc(Cl)c1)Nc1ccc2cn[nH]c2c1` it was “inactive”. As to `Cc1ccccc1C(=O)N1CCN(c2ccc(NC(=O)c3cccs3)cc2)CC1`, the Potency entry was “inactive”.

With `O=S1(=O)N=C(N(CCO)/N=C/c2ccccc2F)c2ccccc21`, the Potency result was “inactive”. In the case of `CC(C)c1ccc(NC(=O)C2CCCN(S(=O)(=O)c3cccnc3)C2)cc1` (stereo not given) it was “inactive”. For `NC(=O)c1c(NC(=O)c2ccccc2)sc2c1CCCC2` the value was “inactive”; for `Nc1nonc1-n1nnc(C(=O)N/N=C/c2c[nH]c3ccccc23)c1-c1ccccc1`, “inactive”. `O=C(CCN1CCN(c2ccccc2)CC1)NNC(=S)Nc1ccccc1`: the Potency entry is “inactive”. For `S=c1[nH]nc(-c2cc(-c3ccsc3)n[nH]2)n1-c1ccccc1` the value was “inactive”. As to `COc1ccc(-c2nnc(SCC(=O)c3cccs3)o2)c(OC)c1`, the Potency entry was “inactive”. Take `O=C(COC(=O)/C(=C/c1cccs1)c1cccs1)NCc1ccccc1Cl`: the Potency was 0.631 µM (active). For `Cc1ccc(-c2ccc(=O)n(Cc3ccc(F)cc3Cl)n2)cc1` the value was “inactive”. In the case of `COc1cc(CN2CCCC(C(=O)c3ccc(SC)cc3)C2)cc(Cl)c1O` (stereo not given), the Potency entry is “inactive”. For `O=C(O)c1cccc(NC(=S)N/N=C/c2c[nH]c3ccccc23)c1` the value was “inactive”; for `CC(C)(C)C(=O)Cn1c(NCCO)nc2ccccc21`, “inactive”. For `Cc1cc(-c2n[nH]c(=S)n2/N=C/C(Br)=C/c2ccccc2)n[nH]1` the value was 11.2 µM (active); for `COc1ccc(-n2c(=O)[nH]c3cc(C(=O)NCCc4ccc(OC)c(OC)c4)ccc3c2=O)c(OC)c1`, “inactive”; for `O=C(N/N=C/c1ccc([N+](=O)[O-])cc1)c1c[nH]c2ccccc12`, “inactive”. In the case of `C/C(=N/NC(=O)c1ccc(Br)o1)c1ccc(C)o1` it was “inactive”.

With `S=c1[nH]nc(-c2ccco2)n1/N=C/c1ccccc1`, the Potency result was “inactive”. In the case of `COc1cc(OC)c(/C=N/NC(=O)c2ccc([N+](=O)[O-])cc2)cc1Br` it was “inactive”; in that of `Cc1noc(C)c1CCC(=O)N1CCCC(CO)(Cc2ccccc2)C1` (stereo not given), “inactive”. Turning to `CCOC(=O)COn1c(=O)c(-c2ccc(OCC)cc2)[n+]([O-])c2ccccc21`, the Potency result was “inactive”. Turning to `COc1ccc(CC(=O)NCC(=O)N/N=C/c2cc(Br)ccc2OC)cc1`, the Potency result is “inactive”. For `Cc1c(C)c(C)c2[nH]c(=S)[nH]c2c1C` the value was 10 µM (active); for `O=C(NCCc1ccc(Cl)cc1)c1cccc(N2CCCC2=O)c1`, “inactive”; for `COc1ccc(NC(=O)c2cccc3c2C(=O)N(CC2CCCO2)C3)cc1OC` (stereo not given), “inactive”. In the case of `COc1ccc(C2CC(c3ccccc3)Nc3ncnn32)cc1` (stereo not given), the Potency entry is “inactive”. In the case of `COc1cc(OC)nc(S(C)(=O)=O)n1`, the Potency entry was “inactive”. Regarding `N#Cc1ccc(C2N=C(c3ccccc3)NO2)cc1` (stereo not given), the Potency entry was “inactive”.

`COc1ccc(C(=O)Nc2ccc(C3(C#N)CCCC3)cc2)cc1OC`: the Potency entry was “inactive”. For `Cc1cccc(-n2c(C)cc(/C=N/NC(N)=S)c2C)c1` the value was 2.82 µM (active); for `CSc1ccc(CNCCN2CCOCC2)cc1`, “inactive”. In the case of `Cc1ccccc1C(=O)Nc1ccc(N2CCCCCC2)cc1` it was “inactive”. For `CC(=O)Cc1nsc(NC(=O)c2ccc(COc3ccc(C)cc3)o2)n1` the value was “inactive”. In the case of `C=CCc1ccccc1OCC(=O)N/N=C/c1ccccc1OCC`, the Potency entry is “inactive”.

In the case of `CC1CC(=O)Nc2ccccc2N1S(=O)(=O)c1cccs1` (stereo not given), the Potency entry was “inactive”. As for `O=C(N/N=C/c1ccccn1)c1cccc(NC(=O)c2ccc(Cl)cc2)c1`, the Potency entry was “inactive”. For `Cc1ccc(-c2cc(C(=O)N/N=C/C=C/c3ccco3)c3ccccc3n2)cc1C` the value was 4.47 µM (active); for `Cc1onc(C(=O)NN)c1C(=O)N1CCN(C(c2ccccc2)c2ccccc2)CC1`, “inactive”.
